From PubChem BioAssay AID1839 (Johns Hopkins Ion Channel Center, 2009)
Screen size: about 2,400 compounds; about 220 (9.2%) were called active. Shown is part of a subset that was picked to be rich in actives. A number with no mark means an inactive call.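 How the source made its calls: active means signal change above the mean of dofetilide-free buffer controls plus 3 SD, so a positive margin; inactive means the rest.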

test: thallium signal changes without hERG – cell-based, CHO-K1 parental line, FluxOR thallium flux, counter-screen for hERG block protection project, confirmation (AID 1839); settings: CHO-K1 parental cells, FluxOR thallium flux fluorescence; at 10 µM;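 further: compounds applied alone with no dofetilide to cells lacking hERG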

Compound	signal change vs control minus 3*SD hit threshold (margin above threshold, higher = more increase)
COc1ccc(OC)c(NC(=O)C(=S)NC2CCCCC2)c1	-22.8%
CCOc1cc(/C=C2/C(=O)ON=C2C)ccc1O	-38.8%
COc1ccc(N2C(=O)/C(=C/c3cccs3)NC2=S)cc1	-29.8%
Cc1ccccc1NC1=C/C(=N\S(=O)(=O)c2ccc(C(=O)O)cc2)c2ccccc2C1=O	-22%
Cc1cc([N+](=O)[O-])ccc1-c1ccc(C2Nc3ccccc3C(=O)N2O)o1 (configuration not stated)	-18.3%
CC(C)C1Cc2c(sc3[nH]c(=S)n(Cc4ccccc4)c(=O)c23)CO1 (configuration not stated)	-10.8%
O=Cc1cc(-c2ccccc2)[nH]c1-c1ccccc1	-28.6%
CCOc1ccc(NC(=O)CSc2nc3nc(C)cc(C)n3n2)cc1	-31.5%
CCOc1ccccc1Nc1nc(-c2sc(C)nc2C)cs1	-38.3%
CC1CCCCC1n1c(=S)[nH]c2ccccc2c1=O (configuration not stated)	-13.4%
O=C(NC(=S)N(CCc1ccccc1)CCc1ccccc1)c1ccco1	-17.5%
N#C/C(=N\Nc1ccccc1F)c1nc(-c2ccccc2)cs1	-39.4%
S=c1[nH]c2cc(Cl)ccc2s1	38.9% (active)
CCOc1ccccc1NC(=O)C(=O)CC(=O)c1ccc(OC)cc1	-20.6%
C[n+]1ccccc1/C=C/c1c(F)cccc1F	-21.1%
COc1cccc(C(=O)NNC(=O)C(=O)Nc2ccc(OC)cc2OC)c1	-6.2%
Oc1c(Br)cc(Br)cc1C=Nc1ccc2[nH]ncc2c1	11% (active)
O=C(c1ccc(CS(=O)c2cccc(Cl)c2)o1)N1CCCCCC1 (configuration not stated)	-32.8%
CCOc1ccc(S(=O)(=O)Nc2nc3ccccc3nc2-n2ccc(=NC(=O)c3cccs3)cc2)cc1	-31.9%
O=C(O)COc1ccccc1/C=C1\SC(=S)N(NC(=O)c2ccccc2O)C1=O	-20.5%
COc1cccc(OCC(=O)NNC(=O)C(=O)Nc2cccc(C)c2)c1	0.8% (active)
COc1ccccc1NC(=S)NC(=O)c1ccc(-c2ccc(Cl)cc2)o1	-22.6%
Cc1[nH]n2c(=O)cc(C(C)(C)C)nc2c1-c1ccccc1	-21.1%
c1ccc(CCCNc2ncnc3nc[nH]c23)cc1	-18.5%
CCOc1ccccc1NC(=O)C(=O)CC(=O)c1cccc(OC)c1	-25.9%
CCCn1c(CC)nc([N+](=O)[O-])c1S(=O)(=O)c1ccccc1	-15.2%

Compound	signal change vs control minus 3*SD hit threshold (margin above threshold, higher = more increase)
Cc1ccc(NC(=O)C(=O)NNC(=O)c2cccs2)cc1	27.4% (active)
O=C(NCc1cccs1)C1CC(c2ccc(F)cc2)=NO1 (configuration not stated)	-40.3%
COc1ccc(/C=N/NC(=O)c2ccncc2)cc1CN1CCCc2ccccc21	-40.9%
CC1Cc2ccccc2N1C(=S)NC(=O)C1(C)CC1(Cl)Cl (configuration not stated)	11.2% (active)
Cc1ccc(C)c(NC(=S)NC(=O)c2cncc(Br)c2)c1	-24.9%
Cc1ccccc1OCC(=O)N=Nc1c(O)n(C)c2ccccc12	-17.7%
CCc1nnc(NC(=O)C2CCCCN2S(=O)(=O)c2ccccc2)s1 (configuration not stated)	-23%
COC(=O)C1=NN(C(=O)c2ccc(Cl)cc2)C(O)(c2ccccc2)C1 (configuration not stated)	17.7% (active)
CC(C)(C)NC(=O)CN(C(=O)CS(=O)CC(=O)Nc1ccc(F)cc1)c1cccc(F)c1 (configuration not stated)	-27.9%
C=CCn1c(SCc2ccc(C(=O)O)cc2)nc2sc(C)c(C)c2c1=O	7% (active)
CCCN(Cc1ccccc1)C(=S)NC(=O)c1ccccc1[N+](=O)[O-]	24.3% (active)
Cc1ccc(NC(=O)c2ccc3c(c2)OCO3)cc1Cl	-25.4%
Cc1ccnc(SCCn2c(N3CC(C)OC(C)C3)nc3c2c(=O)n(C)c(=O)n3C)n1 (configuration not stated)	-31.9%
O=C(NC(=S)N1CCCC(C(F)(F)F)C1)c1ccc(F)cc1 (configuration not stated)	4.7% (active)
CON/C=N/C(=S)Nc1ncc(C(F)(F)F)cc1Cl	16.5% (active)
FC(F)(F)c1cnc2c(c1)[nH]c(=S)n2-c1ccc(Cl)cc1	-16.7%
Cc1ccc(OCc2ccoc2C(=O)O)cc1C	-4.5%
Cc1ccc(C(=O)NC(=S)N(C)Cc2ccccc2)cc1	-19.2%
O=C(NC(=S)NCCC1=CCCCC1)c1ccco1	22.8% (active)
CCC1CCCCN1C(=S)NC(=O)c1cccc([N+](=O)[O-])c1 (configuration not stated)	-12.4%
O=C1c2cccc3cccc(c23)C(=O)C1(O)O	-20.6%
O=C(N/N=C\c1coc2ccccc2c1=O)c1ccco1	-25.6%
CCOc1ccc2nc(/N=C/c3nc(-c4ccccc4)oc3O)sc2c1	-18.5%
C=CCn1c(=S)[nH]c2sc3c(c2c1=O)CCC3	-7.2%
CCN1C(=O)/C(=C/c2ccc(C)s2)NC1=S	1.1% (active)
CCOC(=O)NC(=S)Nc1ccc(C(C)(C)C)cc1	-14.3%
